Experimental data reported in the supplement of paper PMC11732987, “Enantioselective OTUD7B fragment discovery through chemoproteomics screening and high-throughput optimisation” (Communications Chemistry, 2025).

Columns and labels:
Assay in all cases: log2 ratio of Biotin-Ahx-Ub-VS probe labelling (fragment/DMSO); higher = less target engagement (more negative = stronger competition), active = hit call of the paper (q ≤ 0.05, log2 ratio ≤ -1)
Conditions in all cases: compound concentration: 200 uM; treatment time: 3 h
USP34 = USP34 (UniProt Q70CQ2)
Summary of the method: (§1)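 HEK293T lysate in Tris/CHAPS/IGEPAL buffer with protease inhibitors (495 µg per sample) was given fragment at 200 µM or vehicle for 3 h, in triplicate. It then received Biotin-Ahx-Ub-VS at 0.5 µM final for 1 h. Labelled DUBs were NeutrAvidin-enriched, digested with LysC and trypsin, and run by diaPASEF LC-MS/MS. Values are average log2 fragment/vehicle ratios by unpaired t-test on global-median-normalised Spectronaut quantities of proteins with ≥2 unique peptides.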

USP36 = molecular target: T1, USP36 (UniProt Q9P275)
T1 sequence (whole entry): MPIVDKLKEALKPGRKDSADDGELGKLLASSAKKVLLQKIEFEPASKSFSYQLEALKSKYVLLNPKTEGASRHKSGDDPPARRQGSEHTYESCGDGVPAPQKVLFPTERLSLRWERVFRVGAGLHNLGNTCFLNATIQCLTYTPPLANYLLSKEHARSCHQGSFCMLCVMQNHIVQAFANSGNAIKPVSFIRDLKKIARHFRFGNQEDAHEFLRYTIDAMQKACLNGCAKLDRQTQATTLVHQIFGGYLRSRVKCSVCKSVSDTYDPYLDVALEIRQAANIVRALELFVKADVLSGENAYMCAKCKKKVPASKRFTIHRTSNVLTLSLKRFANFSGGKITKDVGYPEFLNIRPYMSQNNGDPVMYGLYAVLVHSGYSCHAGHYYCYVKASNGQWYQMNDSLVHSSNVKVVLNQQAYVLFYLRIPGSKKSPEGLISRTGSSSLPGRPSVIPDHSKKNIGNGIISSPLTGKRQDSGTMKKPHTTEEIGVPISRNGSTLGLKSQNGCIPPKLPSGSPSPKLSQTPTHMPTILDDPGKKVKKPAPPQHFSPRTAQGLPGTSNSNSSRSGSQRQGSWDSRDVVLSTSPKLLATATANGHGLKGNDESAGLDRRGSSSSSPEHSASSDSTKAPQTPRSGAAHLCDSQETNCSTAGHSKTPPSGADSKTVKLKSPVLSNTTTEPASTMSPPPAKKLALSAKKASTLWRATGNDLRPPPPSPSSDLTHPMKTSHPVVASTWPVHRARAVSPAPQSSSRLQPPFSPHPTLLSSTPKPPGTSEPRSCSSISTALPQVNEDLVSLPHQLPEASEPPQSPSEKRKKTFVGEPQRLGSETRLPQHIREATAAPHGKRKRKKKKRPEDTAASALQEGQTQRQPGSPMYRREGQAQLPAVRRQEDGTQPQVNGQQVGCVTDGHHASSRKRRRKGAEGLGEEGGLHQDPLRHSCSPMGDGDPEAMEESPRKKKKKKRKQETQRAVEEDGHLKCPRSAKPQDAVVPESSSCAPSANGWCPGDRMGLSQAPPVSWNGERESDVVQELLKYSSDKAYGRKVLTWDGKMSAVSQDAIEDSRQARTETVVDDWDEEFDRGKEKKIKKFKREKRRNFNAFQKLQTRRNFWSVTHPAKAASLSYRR
Summary of the method: as §1

USP38 = molecular target: T2, USP38 (UniProt Q8NB14)
T2 sequence (whole entry): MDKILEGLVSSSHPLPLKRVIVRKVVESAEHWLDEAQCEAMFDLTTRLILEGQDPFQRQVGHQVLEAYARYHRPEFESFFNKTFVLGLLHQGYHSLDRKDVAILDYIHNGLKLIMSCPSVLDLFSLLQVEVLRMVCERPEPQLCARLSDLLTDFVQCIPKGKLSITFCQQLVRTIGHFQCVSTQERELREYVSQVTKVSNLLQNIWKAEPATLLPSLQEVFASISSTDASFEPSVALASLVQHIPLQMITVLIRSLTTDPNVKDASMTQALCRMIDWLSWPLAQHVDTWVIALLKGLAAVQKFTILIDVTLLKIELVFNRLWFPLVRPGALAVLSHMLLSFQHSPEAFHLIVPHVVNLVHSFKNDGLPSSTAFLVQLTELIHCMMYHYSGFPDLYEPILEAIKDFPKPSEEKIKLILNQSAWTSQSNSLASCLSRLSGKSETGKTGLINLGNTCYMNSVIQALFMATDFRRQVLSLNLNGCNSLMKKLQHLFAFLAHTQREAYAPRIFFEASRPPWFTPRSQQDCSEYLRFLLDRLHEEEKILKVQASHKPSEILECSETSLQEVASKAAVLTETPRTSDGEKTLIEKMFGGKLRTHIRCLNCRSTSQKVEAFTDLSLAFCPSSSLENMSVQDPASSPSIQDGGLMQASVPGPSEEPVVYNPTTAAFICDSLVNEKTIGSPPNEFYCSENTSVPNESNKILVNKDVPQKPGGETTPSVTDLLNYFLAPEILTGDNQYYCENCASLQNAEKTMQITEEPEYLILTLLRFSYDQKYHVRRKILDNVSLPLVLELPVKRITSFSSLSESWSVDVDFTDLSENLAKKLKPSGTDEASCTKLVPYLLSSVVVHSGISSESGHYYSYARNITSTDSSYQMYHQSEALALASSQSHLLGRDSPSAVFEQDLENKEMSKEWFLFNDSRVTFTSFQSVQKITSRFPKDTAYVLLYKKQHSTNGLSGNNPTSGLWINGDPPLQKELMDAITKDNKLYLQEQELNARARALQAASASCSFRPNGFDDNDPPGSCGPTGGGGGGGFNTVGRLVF
Summary of the method: as §1

USP39 = molecular target: T3, USP39 (UniProt Q53GS9)
T3 sequence (whole entry): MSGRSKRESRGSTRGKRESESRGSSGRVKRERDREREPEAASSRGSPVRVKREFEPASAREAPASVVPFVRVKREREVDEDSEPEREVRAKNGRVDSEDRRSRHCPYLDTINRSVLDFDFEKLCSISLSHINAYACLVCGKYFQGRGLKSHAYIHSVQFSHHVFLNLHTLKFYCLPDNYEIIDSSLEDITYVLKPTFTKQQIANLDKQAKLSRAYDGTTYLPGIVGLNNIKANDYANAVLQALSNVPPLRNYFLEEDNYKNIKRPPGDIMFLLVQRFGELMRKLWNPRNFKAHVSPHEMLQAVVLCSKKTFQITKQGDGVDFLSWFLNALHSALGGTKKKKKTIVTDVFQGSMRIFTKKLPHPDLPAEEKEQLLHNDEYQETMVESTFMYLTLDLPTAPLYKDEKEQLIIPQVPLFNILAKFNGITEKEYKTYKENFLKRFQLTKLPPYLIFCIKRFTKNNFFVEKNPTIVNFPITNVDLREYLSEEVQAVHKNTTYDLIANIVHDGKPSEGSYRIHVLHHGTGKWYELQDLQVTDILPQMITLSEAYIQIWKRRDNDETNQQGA
Summary of the method: as §1

USP4 = molecular target: T4, USP4 (UniProt Q13107)
T4 sequence (whole entry): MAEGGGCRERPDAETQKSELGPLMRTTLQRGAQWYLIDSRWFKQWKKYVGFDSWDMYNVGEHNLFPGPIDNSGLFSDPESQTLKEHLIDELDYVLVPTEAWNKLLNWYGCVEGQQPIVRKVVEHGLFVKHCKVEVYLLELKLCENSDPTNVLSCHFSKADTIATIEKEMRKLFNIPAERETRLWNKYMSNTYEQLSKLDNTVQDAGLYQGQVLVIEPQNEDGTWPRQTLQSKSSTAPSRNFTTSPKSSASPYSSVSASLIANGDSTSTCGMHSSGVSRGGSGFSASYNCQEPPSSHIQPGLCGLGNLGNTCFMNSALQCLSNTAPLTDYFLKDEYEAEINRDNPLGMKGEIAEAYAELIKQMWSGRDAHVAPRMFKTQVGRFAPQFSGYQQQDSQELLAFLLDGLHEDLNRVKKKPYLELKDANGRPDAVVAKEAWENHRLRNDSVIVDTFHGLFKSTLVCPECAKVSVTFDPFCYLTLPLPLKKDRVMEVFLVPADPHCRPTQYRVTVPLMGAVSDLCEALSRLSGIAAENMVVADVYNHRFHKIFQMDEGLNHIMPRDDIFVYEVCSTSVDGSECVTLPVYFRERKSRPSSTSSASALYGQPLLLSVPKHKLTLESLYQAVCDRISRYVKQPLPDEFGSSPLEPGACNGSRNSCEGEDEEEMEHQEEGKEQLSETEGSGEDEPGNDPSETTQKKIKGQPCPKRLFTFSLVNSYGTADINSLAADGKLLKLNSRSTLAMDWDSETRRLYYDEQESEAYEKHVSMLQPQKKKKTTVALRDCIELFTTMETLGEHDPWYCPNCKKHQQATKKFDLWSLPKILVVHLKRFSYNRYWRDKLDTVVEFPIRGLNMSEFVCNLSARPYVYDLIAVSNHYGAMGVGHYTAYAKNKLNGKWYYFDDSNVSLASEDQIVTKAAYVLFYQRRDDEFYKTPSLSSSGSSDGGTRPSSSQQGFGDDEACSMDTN
Summary of the method: as §1

Measured: log2 ratio of Biotin-Ahx-Ub-VS probe labelling

USP34, sequence (Q70CQ2 whole entry, the tested form may be a part): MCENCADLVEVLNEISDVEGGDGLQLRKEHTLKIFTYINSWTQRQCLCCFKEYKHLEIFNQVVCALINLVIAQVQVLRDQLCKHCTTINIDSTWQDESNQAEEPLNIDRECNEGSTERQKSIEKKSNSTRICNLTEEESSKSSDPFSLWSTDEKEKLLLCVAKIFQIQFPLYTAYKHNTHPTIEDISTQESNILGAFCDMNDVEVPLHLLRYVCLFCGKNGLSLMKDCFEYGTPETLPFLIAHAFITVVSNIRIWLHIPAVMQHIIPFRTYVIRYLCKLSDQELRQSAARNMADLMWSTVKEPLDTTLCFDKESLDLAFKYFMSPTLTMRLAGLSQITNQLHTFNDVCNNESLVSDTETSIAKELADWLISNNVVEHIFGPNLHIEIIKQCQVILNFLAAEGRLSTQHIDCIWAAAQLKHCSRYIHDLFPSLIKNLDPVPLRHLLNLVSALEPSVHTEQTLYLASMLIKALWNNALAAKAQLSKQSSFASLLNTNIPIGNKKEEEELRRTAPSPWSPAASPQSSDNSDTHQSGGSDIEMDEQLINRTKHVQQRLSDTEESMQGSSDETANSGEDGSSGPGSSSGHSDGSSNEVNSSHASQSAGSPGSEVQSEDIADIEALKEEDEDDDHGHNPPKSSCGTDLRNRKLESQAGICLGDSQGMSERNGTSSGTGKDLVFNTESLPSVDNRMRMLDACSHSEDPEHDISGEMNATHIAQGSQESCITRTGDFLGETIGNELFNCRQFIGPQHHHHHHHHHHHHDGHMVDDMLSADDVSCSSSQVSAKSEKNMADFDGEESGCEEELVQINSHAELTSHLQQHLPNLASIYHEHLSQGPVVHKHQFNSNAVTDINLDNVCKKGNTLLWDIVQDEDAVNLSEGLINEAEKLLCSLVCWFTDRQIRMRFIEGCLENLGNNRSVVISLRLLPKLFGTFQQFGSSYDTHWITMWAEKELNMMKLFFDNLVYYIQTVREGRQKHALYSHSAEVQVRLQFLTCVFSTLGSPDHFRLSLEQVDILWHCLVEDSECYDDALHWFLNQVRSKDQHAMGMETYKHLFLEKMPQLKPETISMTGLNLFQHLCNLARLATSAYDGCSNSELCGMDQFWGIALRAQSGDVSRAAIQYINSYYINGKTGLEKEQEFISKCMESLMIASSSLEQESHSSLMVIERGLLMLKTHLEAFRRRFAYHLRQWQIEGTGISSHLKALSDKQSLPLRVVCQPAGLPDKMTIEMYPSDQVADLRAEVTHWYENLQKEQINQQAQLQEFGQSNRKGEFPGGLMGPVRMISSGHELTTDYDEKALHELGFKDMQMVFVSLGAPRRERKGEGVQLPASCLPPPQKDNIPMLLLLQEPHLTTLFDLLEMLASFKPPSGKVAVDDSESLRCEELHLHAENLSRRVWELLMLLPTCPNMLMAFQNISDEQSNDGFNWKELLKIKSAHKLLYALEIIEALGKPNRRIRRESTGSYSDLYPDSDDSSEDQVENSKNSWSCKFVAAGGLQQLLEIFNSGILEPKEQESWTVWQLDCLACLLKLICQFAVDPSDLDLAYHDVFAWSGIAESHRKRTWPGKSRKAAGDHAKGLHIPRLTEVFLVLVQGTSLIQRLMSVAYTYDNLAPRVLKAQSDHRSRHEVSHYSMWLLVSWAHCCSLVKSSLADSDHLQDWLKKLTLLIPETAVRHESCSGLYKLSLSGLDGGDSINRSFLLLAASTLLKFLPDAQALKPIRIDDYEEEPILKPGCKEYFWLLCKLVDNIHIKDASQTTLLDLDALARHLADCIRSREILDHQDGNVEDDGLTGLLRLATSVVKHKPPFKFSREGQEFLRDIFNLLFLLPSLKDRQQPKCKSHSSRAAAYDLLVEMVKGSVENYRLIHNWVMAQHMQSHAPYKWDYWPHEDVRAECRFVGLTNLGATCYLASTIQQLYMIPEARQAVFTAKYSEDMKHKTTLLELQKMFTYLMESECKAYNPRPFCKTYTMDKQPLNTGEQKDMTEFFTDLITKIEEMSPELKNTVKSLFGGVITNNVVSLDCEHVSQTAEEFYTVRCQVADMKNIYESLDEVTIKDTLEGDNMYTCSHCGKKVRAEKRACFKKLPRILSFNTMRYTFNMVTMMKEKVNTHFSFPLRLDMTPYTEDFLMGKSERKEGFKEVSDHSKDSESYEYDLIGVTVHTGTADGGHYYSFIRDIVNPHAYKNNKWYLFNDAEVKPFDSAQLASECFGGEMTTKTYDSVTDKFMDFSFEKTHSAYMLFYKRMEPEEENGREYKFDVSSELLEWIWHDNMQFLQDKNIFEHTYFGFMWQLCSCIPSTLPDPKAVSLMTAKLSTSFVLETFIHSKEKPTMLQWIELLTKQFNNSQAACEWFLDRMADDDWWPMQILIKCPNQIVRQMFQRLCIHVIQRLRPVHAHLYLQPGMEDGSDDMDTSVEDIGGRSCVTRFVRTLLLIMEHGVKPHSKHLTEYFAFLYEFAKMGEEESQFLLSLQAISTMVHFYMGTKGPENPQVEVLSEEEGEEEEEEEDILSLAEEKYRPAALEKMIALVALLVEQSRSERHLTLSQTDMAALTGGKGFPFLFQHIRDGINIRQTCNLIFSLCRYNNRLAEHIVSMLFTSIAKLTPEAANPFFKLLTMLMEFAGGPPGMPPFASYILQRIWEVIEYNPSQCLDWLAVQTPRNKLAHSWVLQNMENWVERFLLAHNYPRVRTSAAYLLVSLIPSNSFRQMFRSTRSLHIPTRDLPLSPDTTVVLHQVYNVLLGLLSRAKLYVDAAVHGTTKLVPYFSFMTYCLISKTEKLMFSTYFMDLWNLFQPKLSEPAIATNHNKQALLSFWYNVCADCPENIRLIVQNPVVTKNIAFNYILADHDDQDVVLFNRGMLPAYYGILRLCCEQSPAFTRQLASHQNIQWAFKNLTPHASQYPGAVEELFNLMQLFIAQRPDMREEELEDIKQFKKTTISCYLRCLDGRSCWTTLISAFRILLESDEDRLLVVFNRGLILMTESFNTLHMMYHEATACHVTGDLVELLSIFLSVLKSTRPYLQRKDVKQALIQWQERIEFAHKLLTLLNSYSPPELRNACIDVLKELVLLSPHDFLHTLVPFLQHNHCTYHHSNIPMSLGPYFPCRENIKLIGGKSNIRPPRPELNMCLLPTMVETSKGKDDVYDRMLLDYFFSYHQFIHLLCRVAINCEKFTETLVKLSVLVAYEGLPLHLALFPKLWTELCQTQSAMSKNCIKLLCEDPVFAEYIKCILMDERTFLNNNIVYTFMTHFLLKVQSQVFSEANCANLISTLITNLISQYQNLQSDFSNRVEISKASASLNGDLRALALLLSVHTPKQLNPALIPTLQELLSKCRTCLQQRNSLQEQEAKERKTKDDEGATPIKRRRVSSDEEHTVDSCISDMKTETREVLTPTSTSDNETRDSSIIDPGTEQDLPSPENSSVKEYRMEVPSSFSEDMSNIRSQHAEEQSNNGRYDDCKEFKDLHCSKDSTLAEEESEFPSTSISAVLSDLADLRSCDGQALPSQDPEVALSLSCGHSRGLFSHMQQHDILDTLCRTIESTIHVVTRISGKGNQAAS

C[C@@H](NC(=O)CCl)c1cccc(C#N)c1
inactive: USP34 -0.444 | USP36 0.00395 | USP38 -0.0294 | USP39 0.198 | USP4 0.0193
